The values that follow come from the supplement of paper PMC13380429.

The subject of assay [1] is Vero E6 infected with SARS-CoV-2. In words: morphology score (similarity to uninfected cells); higher = more like uninfected cells. As to conditions: 24 h.
For assay [2] the test system is unchanged. The experiment in a line: SARS-CoV-2 infection rate relative to infected DMSO; higher = more infection, active = 60 or less. As to conditions: 24 h.

In turn, `CC(C)C1=C2[C@H]3CC[C@@H]4[C@@]5(C)CC[C@H](OC(=O)CC(C)(C)C(=O)O)C(C)(C)[C@@H]5CC[C@@]4(C)[C@]3(C)CC[C@@]2([C@@H](O)CN(CCN(C)C)Cc2ccc(Cl)cc2)CC1=O` (10 µM) displayed a morphology score in assay [1] of 0.203. Also, the SARS-CoV-2 infection rate in assay [2] is 96% (inactive).
For the compound `CCCC[P+](CCCC)(CCCC)Cc1ccc(NC(=O)[C@H](Cc2ccc3ccccc3c2)N/C(=N/C2CCCCC2)NC2CCCCC2)cc1` (10 µM), the morphology score in assay [1] was found to be 0.122. The SARS-CoV-2 infection rate in assay [2] is 92% (inactive).
`NC(=O)c1ccc[n+]([C@@H]2O[C@H](COP(=O)([O-])OP(=O)(O)OC[C@H]3O[C@@H](n4cnc5c(N)ncnc54)[C@H](O)[C@@H]3O)[C@@H](O)[C@H]2O)c1` [nadide] (10 µM): the morphology score in assay [1] was -0.0496. For the same compound, the SARS-CoV-2 infection rate in assay [2] is 94% (inactive).
For the compound `CCCCOc1ccc(C(=O)CCN2CCCCC2)cc1` [dyclonine] (10 µM), the morphology score in assay [1] came to 0.347. Also, the SARS-CoV-2 infection rate in assay [2] is 91.5% (inactive).
As to `CN(C)c1cccc(-c2c3c(=O)n(-c4ccccc4Cl)[nH]c3cc(=O)n2C)c1` (10 µM), in assay [1], the morphology score was determined as 0.165. Moreover, the SARS-CoV-2 infection rate in assay [2] was 112% (inactive).
In assay [1], `CC(C)(C)C(=O)C(Oc1ccc(Cl)cc1)n1ccnc1` (stereo not drawn) [climbazole] (10 µM) returned a morphology score of 0.217. The SARS-CoV-2 infection rate in assay [2] is 91.5% (inactive).
The corresponding values for `C[N+](C)(C)CCOC(=O)CCC(=O)OCC[N+](C)(C)C` [succinylcholine-chloride] (10 µM) are -0.0136 and 110% (inactive).
The corresponding values for `C[C@@H](N)c1ccc(C(=O)Nc2ccnc3[nH]ccc23)cc1` (10 µM) are -0.104 and 112% (inactive).
In assay [1], `CC(C(=O)O)c1cccc(C(=O)c2ccccc2)c1` (stereo not drawn) [ketoprofen] (10 µM) showed a morphology score of 0.173. Moreover, in assay [2], the SARS-CoV-2 infection rate was 102% (inactive).
